Source: PubChem
CtBP-E1A inh: inhibitors of CtBP/E1A interaction; AlphaScreen GST-E1A/His-CtBP binding, 1536-well; active compounds read low; activity change, % (no concentration beside the values); hit rate 0.49% among 340,000; in the data active means activity change below about -65%; inconclusive means mostly about -30% to -63%
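GST-E1A and His-tagged CtBP (125 nM each as 5X stock) were preincubated with pin-transferred compound for 2 h at 37 °C in the dark, then glutathione donor and nickel acceptor beads were added for 1 h before AlphaScreen reading.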
JMJD2A Tudor inh: JMJD2A Tudor domain (human) inhibition; AlphaScreen JMJD2A-Tudor / H3K4me3 peptide binding; Potency, µM (titrated, usually from 114 µM), usual class: inhibitors; hit rate 4.4% among 390,000; AID 504339; further: nearly all actives have a fitted effect of over 50% in size
HP1b chromo inh: blocks HP1-beta chromodomain binding to methylated histone tails. AlphaScreen HP1-beta / biotin-H3K9me3 peptide binding. Potency, µM (doses to about 114 µM), actives largely listed as inhibitors. hit rate 0.56% among 390,000. AID 540317; further: nearly all actives have a fitted effect of over 70% in size
Target sequence (P83916 whole entry, looked up): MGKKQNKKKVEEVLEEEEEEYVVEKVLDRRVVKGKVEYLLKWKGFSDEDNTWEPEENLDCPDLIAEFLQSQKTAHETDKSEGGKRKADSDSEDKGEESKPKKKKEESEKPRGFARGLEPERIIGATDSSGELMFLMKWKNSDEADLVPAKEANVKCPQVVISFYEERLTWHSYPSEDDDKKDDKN
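AlphaScreen: HP1-beta (50 nM) preformed 30 min with biotin-H3(1-18)K9me3 peptide (50 nM) in PBS pH 7.4, 0.01% Tween-20. Compound added for 30 min at RT, then streptavidin donor/nickel chelate acceptor beads (10 ug/mL) for 30 min.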
G9a inh: blocks human histone lysine methyltransferase G9a | AID 504332 | Q96KQ7 | hit rate 8.8% among 350,000 | Potency, µM (doses to about 102 µM), actives largely listed as inhibitors | G9a H3K9 monomethylation, AlphaScreen, 2 h; further: nearly all actives have a fitted effect of over 75% in size
Target sequence (Q96KQ7 913-1193 limits assumed): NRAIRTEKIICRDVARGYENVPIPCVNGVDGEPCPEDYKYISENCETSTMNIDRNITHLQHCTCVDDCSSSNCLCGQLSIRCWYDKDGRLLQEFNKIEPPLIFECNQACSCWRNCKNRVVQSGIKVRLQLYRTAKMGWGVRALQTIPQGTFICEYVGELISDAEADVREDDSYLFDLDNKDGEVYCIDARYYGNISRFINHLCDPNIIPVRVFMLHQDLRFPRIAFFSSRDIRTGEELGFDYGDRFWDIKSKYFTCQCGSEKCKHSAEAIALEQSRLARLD
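Quantitative HTS format: methyltransferase activity on a biotin-tagged H3K9 peptide is measured by AlphaScreen, using a rabbit anti-monomethyl-H3K9 antibody with streptavidin donor and anti-IgG acceptor beads. Final levels are 20 nM enzyme, 500 nM peptide, 20 uM SAM; 2 h RT.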
Six1-Eya2 inh: blocks human Six1 binding to Eya2. Q15475+O00167. AlphaScreen GST-Six1/His-Eya2 binding, biochemical; active compounds read low. activity change, % (no concentration beside the values). hit rate 0.56% among 360,000; in the data active means activity change below about -65%; inconclusive means mostly about -30% to -63%
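Six1/Eya2 binding was read as AlphaScreen signal after compounds were pinned into GST-Six1 plus His-tagged Eya2 (5X stock 250/500 nM) in pH 8.0 Tris/NaCl/TCEP buffer, beads added, then incubated 1 h, 37 C, dark.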
BAZ2B block: blocks human BAZ2B | AlphaScreen BAZ2B-H3K14Ac peptide displacement | Q9UIF8 | hit rate 4.4% among 360,000 | Potency, µM (highest dose often 114 µM), usual class: inhibitors; further: nearly all actives have a fitted effect of over 60% in size
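AlphaScreen luminescence quantifies BAZ2B engagement of H3K14Ac peptide; the protein and biotinylated peptide are both at 50 nM final, buffer PBS pH 7.4 with 0.01% Tween-20, all steps at room temperature.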
Numbers stand for hits; 0 = inactive; ? = inconclusive; - = not tested or not shown; [ ] = dose if it differs, or a comment. Hits are enriched below; roughly 10% of the tested compounds scored in any of these assays. Unless noted, the call rests on the fitted dose curve; in most records, active means well fitted inhibition curve with a large enough effect; inconclusive means small, poorly fitted or top-dose-only effect; inactive means no such curve, though single readings can be large or run the other way.

SMILES	CtBP-E1A inh	JMJD2A Tudor inh	HP1b chromo inh	G9a inh	Six1-Eya2 inh	BAZ2B block
COCC[N+]1(C)CCCCC1	0	?	0	4.5µM	0	0
CCc1sc(-c2cc3ccccc3oc2=O)nc1-c1ccc(C)cc1	-	0	0	-	-	-
Cc1ccc(C(C)C)c(OCCCn2c(=O)oc3ccc(C)cc32)c1	-	0	0	0	-	0
Cc1[nH]c2ccccc2c1/C=N/NC(=O)c1cccs1	-	?	0	?	0	?
CCc1ccc(-n2c(=O)c3c4c(sc3n(CC(=O)N3CCC(C)CC3)c2=O)CCC4)cc1	-	0	0	0	-	0
O=C(Nc1nc(-c2ccccc2)cs1)c1ccco1	0	0	0	?	0	0
CCc1ccc(OCCSc2nc(-c3cccc(C)c3)nc3cc(=O)[nH]n23)cc1	-	0	0	0	-	0
C=CCn1c(-c2ccc(C)cc2)nc2ccccc21	0	0	0	0	0	0
COc1ccc(C(=O)/C=C/c2ccc(O)cc2)c(O)c1C/C=C(\C)CCC=C(C)C	0	28µM	0	-	0	-
O=C(O)c1cc(N=Cc2c(O)c3ccccc3oc2=O)ccc1O	0	0	0	50.1µM	0	0
O=C(CSc1nnc(-c2cccs2)o1)Oc1ccc(Cl)cc1	-	0	0	0	-	0
COc1ccc(N2CCN(C(=O)CCC(=O)N3Cc4ccccc4Oc4ncccc43)CC2)cc1	0	0	0	-	0	39.8µM
COc1ccc(-c2nc3ccccc3n3c(-c4ccccc4)c4c(=O)n(C)c(=O)n(C)c4c23)cc1OC	-	0	0	0	-	0
CC(C)n1cnc2c(N(C)c3ccccc3)nc(N(CCN(C)C)Cc3ccccc3)nc21	?	44.7µM	?	?	?	31.6µM
Cc1cc(OC(C)C(=O)Nc2cccc(-c3nc4ccccc4o3)c2)cc(C)c1Cl (centres undefined)	-	0	0	0	-	0
Cc1ccc(CNC(=O)c2cnn(-c3cccc(C)c3)c2C2CCN(C(=O)OC(C)(C)C)CC2)cc1	-	0	0	?	-	0
CCNC(=O)CN(c1ccccc1OC)S(=O)(=O)c1cccs1	0	0	0	0	0	0
OCCN(Cc1ccccc1)Cc1ccc(Cl)cc1Cl	0	3.5µM	?	7.1µM	0	?
O=C(O)c1ccc2cccnc2n1	0	7.1µM	?	35µM	0	28µM
Cc1c(/C=C(\C#N)C(=O)Nc2cccc(Cl)c2)c2ccccc2n1Cc1ccccc1	-	0	0	0	-	0
O=C(O)c1ccc(/C=C2/SC(=S)N(Cc3ccccc3)C2=O)cc1	0	?	0	?	0	?
COC(=O)c1cc(Cl)ccc1NC(=O)CSc1ncc(S(=O)(=O)c2ccc(Br)cc2)c(=O)[nH]1	-	0	0	0	-	79.4µM
Cc1ccccc1-c1cn(-c2ccccc2)c(=S)[nH]1	0	?	0	1.41µM	0	?
Cc1cc(NC(=O)CSc2ncc(C(=O)Nc3ccc(C)c(C)c3)c(=O)n2C)no1	-	0	0	0	-	0
CCN1C(=NCCCCO)N[C@@H](c2cccc(F)c2)C(C(=O)OC)=C1C	0	?	0	0[12.7 µM]	0	?
SMILES	CtBP-E1A inh	JMJD2A Tudor inh	HP1b chromo inh	G9a inh	Six1-Eya2 inh	BAZ2B block
Cc1cccc(NC(=O)Cn2cc(C(=O)C3CCCCC3)c3ccccc32)c1C	-	0	0	0	-	0
O=C(O)c1ccc2c3c(cccc13)C(=O)N(c1ccccc1)C2=O	0	?	?	20µM	0	56µM
CCc1ccc(CNc2ccc3c(c2)ncn3C(C)(C)C)cc1	0	63µM	?	50µM	0	45µM
CCSC1=N/C(=C\c2cccc(F)c2)C(=O)S1	0	0	0	0	0	0
Cc1ccccc1OCC(=O)Nc1ccc(N2CCOCC2)cc1N1CCOCC1	0	0	0	10µM	0	0
Cn1nnnc1SCC1=C(C(=O)O)N2C(=O)C(NC(=O)C3CC3c3ccccc3)C2SC1 (centres undefined)	-	?	0	?	0	71µM
CC(C)c1ccc(C2NC(=O)c3c(sc4c3CCN(C)C4)N2)cc1 (centres undefined)	-	0	0	?	-	0
Cc1c(N2C(=O)/C(=C3\C(=O)N(CC(=O)O)c4ccccc43)SC2=S)c(=O)n(-c2ccccc2)n1C	-	0	0	-	0	79.4µM
Cc1ccc(-c2noc(-c3nnn(CC(=O)Nc4cc(Cl)ccc4C)c3N)n2)cc1	-	0	0	0	-	0
COc1ccc(/C=C/C(=O)Nc2nc(C)cc(C)n2)cc1OC	0	50µM	?	-	0	0
CN=c1scc(-c2cccs2)n1/N=C/c1ccccc1O	0	0	?	0	0	?
COc1ccc(CNCCCSc2nnnn2-c2ccccc2)cc1	-	0	0	0	-	0
Cc1ccc(NC(=S)N/N=C/c2cccn2Cc2ccccc2F)cc1	0	?	0	?	0	28µM
O=C(O)C(SC(C(=O)O)c1ccccc1)c1ccccc1 (centres undefined)	0	56µM	0	-	0	-
CCOC(=O)c1[nH]c2c(c1Cc1ccccc1OC)C(=O)CC(c1ccccc1)C2 (centres undefined)	-	0	0	0	-	0
CCOC(=O)c1[nH]c2ccccc2c1NC(=O)c1ccccc1F	-	0	0	0	-	0
CC(C)(C)NC(=O)Cn1c(SCC(N)=O)nc2ccccc21	0	20µM	0	0[0.0925 µM]	0	0
COc1cc(/C=N/Nc2cc(C)nc(NS(=O)(=O)c3ccccc3)n2)ccc1O	-73	0	0	0	-71	0
O=c1c(-c2ccc(Cl)cc2)c(C(F)(F)F)oc2c(CN3CCCCC3)c(O)ccc12	-	0	0	0	-	0
Cc1cccc(C(=O)c2c(N)sc3c2CCCC3)c1	0	?	0	32µM	0	0
CCOC(=O)c1[nH]c2ccc(OC)cc2c1NC(=O)c1nonc1C	0	0	0	0	0	0
Cc1ccc(-c2n[nH]c(=S)n2/N=C/c2ccc(C)s2)cc1	0	?	0	0[0.501 µM]	0	0
O=C(N/N=C/c1cn(-c2cccs2)nc1-c1ccccc1)c1ccccc1O	-76	0	0	0	-78	0
CCCCC(=O)Nc1ccc(C(=O)OCc2cc(=O)n3nc(C4CC4)sc3n2)cc1	-	0	0	0	-	0
COCCCNCCCCOc1ccc(Br)cc1Cl	0	22µM	0	?	0	?
CCN1CCCc2cc(CN(CCN3CCOCC3)C(=S)Nc3ccc(OC)cc3)ccc21	-	0	0	0	0	0
C=CCn1c(SCC(=O)c2ccc(NS(=O)(=O)c3ccccc3)cc2)nnc1-c1cccs1	0	32µM	0	?	0	0
CCC(C)NC(=O)CN1C(=O)c2cccc3cccc1c23 (centres undefined)	0	0	0	0	0	0
COc1ccc([N+](=O)[O-])c(C=CC(=O)c2ccccn2)c1	0	-	-	-	0	-
